High-throughput results as filed in PubChem.
This is a sample that favours compounds with a hit; in the whole collection about 4.1% have one here.
hcDAF12 agonist: H. contortus DAF-12 nuclear receptor activators, primary screen, cell-based, luminescence, HEK293, lit1-tk-luc reporter; HEK293 hcDAF-12 lit1-tk-luc reporter; 0% DMSO, 100% Δ7-dafachronic acid; activation, % at 6.8 µM; 370,000 tested, 1.4% active;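 active means activation above the mean of all tested compounds plus 3 SD, cut at about 5.5% in these data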;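 further: 100% = response to 3 µM Δ7-dafachronic acid high control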
DAX1 inh-1: DAX1 (NR0B1) inhibitors on StAR promoter, primary screen, cell-based, luminescence, SF-1 (NR5A1), full-length DAX-1 | HEK293T StAR-luciferase reporter, SF-1/DAX-1 repression relief | inhibition, % at 6.8 µM | 370,000 tested, 1.1% active | AID 652010, 2013;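 active means inhibition above the mean over all tested compounds plus 3 SD, cut at about 3.6% in these data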;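 further: 0% = DAX-1 cells with DMSO and 100% = cells lacking DAX-1 with DMSO; higher inhibition means more luminescence from relief of DAX-1 repression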
hgDAF12 agonist: H. glycines DAF-12 receptor agonists, primary screen, cell-based, luminescence, HEK293, GAL4 fusion, UAS-luciferase. Nuclear hormone receptor DAF-12 (Heterodera glycines), GAL4 fusion. HEK293 GAL4-hgDAF12 UAS-luciferase reporter, agonist luminescence; normalized to butyrate control. activation, % at 6.8 µM. 370,000 tested, 1.8% active;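 active means activation above a cutoff set at the mean of all screened compounds plus 3 SD, cut at about 10% in these data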;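 further: 0% = DMSO wells and 100% = sodium butyrate wells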
PolyA inhibitor: polyadenylation inhibitors in yeast reporter cells, primary screen, luminescence, S. cerevisiae. 300,000 tested, 0.02% active. activity score, % at 12 µM. S. cerevisiae SKY197-pL101 polyadenylation reporter, beta-gal luminescence; efflux-impaired pdr1/pdr3 knockout yeast; score 100 = 6 SD above DMSO;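 active means lowest replicate activity score at least 50, where 100 means six control SD above control mean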;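 further: yeast exposed to compound for 9 h at 30 °C; higher score means more reporter readthrough which indicates perturbed polyadenylation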
DAX1 inh-2: DAX1 (NR0B1) inhibitors, primary screen, cell-based, HEK293, Gal4-DAX1, luciferase luminescence | HEK293 Gal4-DAX1 luciferase reporter | inhibition, % at 6.75 µM | 340,000 tested, 0.99% active;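 active means inhibition above the mean over all tested compounds plus 3 SD, cut at about 4.2% in these data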;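 further: 0% = DAX1-transfected cells with DMSO and 100% = empty-vector control cells with DMSO; inhibition shows as a rise in luminescence from relieved DAX1 repression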
Target sequence (P51843 207-470 limits assumed): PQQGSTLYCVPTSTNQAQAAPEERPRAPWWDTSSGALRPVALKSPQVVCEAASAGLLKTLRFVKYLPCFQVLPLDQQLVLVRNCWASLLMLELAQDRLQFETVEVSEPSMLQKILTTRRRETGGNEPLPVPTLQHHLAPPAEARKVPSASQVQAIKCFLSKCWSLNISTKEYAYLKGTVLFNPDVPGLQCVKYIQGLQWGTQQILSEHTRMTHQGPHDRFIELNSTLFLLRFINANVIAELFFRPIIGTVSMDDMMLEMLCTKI
ssDAF-12 act: S. stercoralis DAF-12 nuclear receptor activators, primary screen, cell-based, luminescence, HEK293, GRIP1 co-expression, lit1-tk-luc. 370,000 tested, 1% active. HEK293 ssDAF-12/GRIP1 lit1-tk-luc reporter; % of 3 µM dafachronic acid response. Nuclear hormone receptor DAF-12 (Strongyloides stercoralis). AID 652126, 2013. activation, % at 6.8 µM;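 active means activation above the mean over all tested compounds plus 3 SD, cut at about 0.9% in these data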;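 further: 0% = DMSO-only wells and 100% = 3 µM delta7-dafachronic acid wells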
* = called active by the depositor; . = no result shown.

SMILES	hcDAF12 agonist	DAX1 inh-1	hgDAF12 agonist	PolyA inhibitor	DAX1 inh-2	ssDAF-12 act
CCOc1cc2c(cc1OCC)C(c1ccc(F)cc1)NCC2 (stereo not drawn)	-1	0	0	25	0	0
O=C(O)c1cc(-c2ccc3c(c2)OCO3)nc2ccc(Cl)cc12	5.8*	1	1	28	0	1
CCOC(=O)[C@@]12CCC3=C1N(CCC3)C(=O)[C@H](CC(=O)NCC1CCCCC1)C2	-2	1	9	.	.	-1
CC(C)(C)N1C(=O)c2ccccc2NC(=O)C1C(=O)NCCc1ccccc1 (stereo not drawn)	1	0	2	.	.	0
Cc1ccccc1CN1CCCCC(NC(=O)c2ccccc2C)C1=O (stereo not drawn)	0	-1	0	.	.	-1
Cc1cc(C)c2nc(N)sc2c1	3	0	3	13	-1	-1
O=C(O)c1cccc(N2CCCC2=O)c1	-2	0	-1	27	0	-2
O=C1NC(c2cccc([N+](=O)[O-])c2)=CCN1c1ccccc1O	1	0	4	-12	1	2.3*
COc1ccc(-c2cc(=O)oc3c(C)c(OCc4nn[nH]n4)ccc23)cc1	-1	1	-2	3	7.3*	-1
c1c2c(cc3sc(N4CCCCC4)nc13)OCO2	6.0*	3	9	-13	-1	1
COc1ccccc1NC(=O)c1ccc2nc(C)sc2c1	0	0	4	-15	1	-1
Cc1ccc(CC(=O)Nc2nc3c(s2)CCCC3)cc1	-1	-1	-6	-17	-2	-1
O=C(NNC(=S)Nc1ccccc1)c1cc(Br)ccc1Cl	6.1*	0	4	-3	0	0
CSc1ccccc1OCc1cc(C(=O)NC2CCOC(C)(C)C2)no1 (stereo not drawn)	-1	0	2	8	-1	-1
Cc1noc(C)c1COc1cccc(C(=O)Nc2ccc(Br)cc2F)c1	-3	-3	1	.	-2	-2
COCC1CCN(C(=O)c2cc(COc3ccc(F)cc3F)on2)C1 (stereo not drawn)	-1	2	-1	10	0	-1
COc1ccc(OCc2cc(C(=O)NC(C)c3nc(C)cs3)no2)c(Cl)c1 (stereo not drawn)	4	1	12*	.	2	0
Cc1ncoc1C(=O)Nc1ccc2c(c1)OCCO2	0	0	-2	-7	0	-1
Nc1nc(-c2c[nH]c3ccccc23)cs1	1	0	2	13	0	1.8*
CC(=O)c1ccc(N2CCN(S(=O)(=O)c3cc4[nH]c(=O)c(=O)[nH]c4cc3C)CC2)cc1	-2	1	11*	3	0	-1
Cc1ccccc1NC(=O)/C=C/c1cccs1	2	3	13*	12	0	-1
CCCCCCn1c(-c2ccc(Cl)cc2Cl)csc1=Nc1ccccc1	0	0	2	.	.	0
CCCC(=O)N(CCN1CCOCC1)c1nc2c(F)cc(F)cc2s1	2	4.0*	5	-25	2	-1
COc1ccc(Cl)cc1N1C(=O)C2CCCN2C1c1ccc(F)cc1 (stereo not drawn)	1	0	4	-17	4.5*	-1
Cc1ccc(C(=O)NCc2cccs2)cc1S(=O)(=O)N1CCCCC1	-1	0	0	10	-1	1.2*
SMILES	hcDAF12 agonist	DAX1 inh-1	hgDAF12 agonist	PolyA inhibitor	DAX1 inh-2	ssDAF-12 act
O=C(c1ccco1)N1CCN(C(=O)c2cc(Cl)nc3ccccc23)CC1	2	0	1	1	0	1.2*
Cc1ccc(NC(=O)c2ccc(CS(=O)(=O)Cc3ccccc3C)o2)cc1C	-2	-3	1	.	.	-1
CCCC(=O)Nc1cnc(NC(=O)c2cccc(F)c2)cc1C	4	3	13*	2	-1	1
CC1(C)C2CCC1(C(=O)O)c1nc3ccccc3nc12 (stereo not drawn)	-2	0	0	7	4.8*	-1
COc1ccc(-c2nc(=S)c3ccc4ccccc4c3[nH]2)cc1	6.4*	1	1	5	0	1.0*
COc1ccc(-c2nnn(CC(=O)N3CCN(c4ccc(F)cc4)CC3)n2)cc1	-1	0	1	-7	5.3*	-2
Nn1c(SCC(=O)Nc2nccs2)nnc1-c1cc(-c2ccc(F)cc2)n[nH]1	0	1	3	.	.	-1
COc1ccc(CN2C(=O)c3cccnc3C2=O)cc1S(=O)(=O)NC(C)C	1	0	3	2	5.8*	0
Cc1cc(/C=N/Nc2ccc([N+](=O)[O-])cn2)c(C)n1-c1ccc(C(=O)O)cc1	0	0	5	8	6.6*	-2
CC1(C)c2ccccc2-c2nc3ccccc3cc2C1O (stereo not drawn)	4	0	4	-25	1	0
Cc1ccc(CN2CC=CCS2(=O)=O)cc1	-1	2	1	.	.	-1
COc1ccc(O)c(C(=O)CC(=O)c2ccc(F)cc2)c1	8.1*	1	15*	-10	-4	1.0*
Cc1cc(C)cc(C(=O)OCCN(C)C2CN(Cc3cn(Cc4ccccc4F)nn3)S(=O)(=O)C2)c1 (stereo not drawn)	-2	-1	0	.	.	-2
Cc1ccc(CCNC(=O)C2CCC(=O)N(Cc3ccccc3F)C2)o1 (stereo not drawn)	4	4.1*	10	-5	0	0
COC(=O)c1[nH]c2c(c1C)C(=O)CC(c1ccccc1)C2 (stereo not drawn)	0	0	-4	-25	1	0
COCC(=O)Nc1nc2ccccc2s1	6.0*	1	6	-3	2	0
